Measurements reported in PubChem BioAssay AID738 (SRMLSC, 2007).
The whole screen tested about 98,000 compounds, of which about 4,900 (5%) were called active. The sample as a whole holds a higher share of actives than the screen did. Values without a mark were called inactive. No stated cut-off is given here; in the data, active means inhibition above about 30%; inactive means the rest.

assay: growth inhibition of yeast control strain, primary screen, counter-screen for post-Golgi transport modulator project (AID 738); conditions: efflux-deficient yeast background strain, growth absorbance A615, 16 h; at 10 µM; active compounds read high

SMILES	inhibition
CCOC(=O)C1=C(C)NC(C)=C(C(=O)OCC)C1c1ccccn1	-6.97%
O=C(Nc1ccc2sc3ccccc3c(=O)c2c1)c1ccccc1Cl	-1.51%
O=C(O)CSCC(=O)Nc1cccc(C(F)(F)F)c1	4.42%
COCCCNC(NC(=O)c1ccc(C)cc1)C(Cl)(Cl)Cl (stereo unspecified)	-2.93%
Cc1ccc(SCC(=O)NC(=O)NCc2ccco2)c(C)c1	2.9%
O=C(CCN1C(=O)c2ccncc2C1=O)Nc1ccc2c(c1)OCCO2	30.7% (active)
CCOC(=O)CSc1nnc(-c2cccc(Br)c2)o1	31.6% (active)
COc1cccc(C(=O)NNC(=O)c2ccccc2Br)c1	0%
O=C1c2ccccc2C(=O)c2c1cccc2N1CCN(CCO)CC1	9.4%
O=[N+]([O-])c1ccccc1NCc1ccc(Cl)cc1	9.17%
O=c1oc2c(Cl)cc(Cl)cc2cc1-c1nnc(Nc2ccccc2F)s1	-3.4%
CCOC(=O)C1CCN(c2ncnc3c2oc2ccc(Br)cc23)CC1	47.4% (active)
CC(C)C(c1nnnn1Cc1ccccc1)N1CCC(C(N)=O)CC1 (stereo unspecified)	-0.16%
Cc1cccc2cc(CN(Cc3nnnn3Cc3ccccc3)C3CCCC3)c(=O)[nH]c12	13.2%
O=C1CSC(c2ccccc2)N1c1nc(-c2ccc(Cl)cc2Cl)cs1 (stereo unspecified)	5.96%
COc1cc(CNCc2cccs2)cc(Br)c1OC	-5.39%
O=C(NCc1ccco1)c1cc2sccc2n1Cc1ccc(F)cc1	27.8%
COc1ccccc1N(C)S(=O)(=O)c1ccc(C(=O)N2CCC(C(N)=O)CC2)cc1	1.96%
Cc1cc(C)c(C#N)c(SCc2[nH]nc3c2C(c2ccccc2)C(C#N)=C(N)O3)n1 (stereo unspecified)	-0.29%
COc1ccccc1-c1cc(C(=O)N2CCCCC2)no1	13.9%
COc1cc(Cl)c(C)cc1NC(=O)CSc1nnc(-c2cccnc2)n1Cc1ccco1	3.14%
COC(=O)c1[nH]c2cccc(C)c2c1NC(=O)CN1CCCc2ccccc21	19.7%
Cc1nn2c(c1-c1ccccc1)N=C(c1ccco1)CC2c1ccccc1 (stereo unspecified)	32.2% (active)
O=C1c2ccccc2C(=O)c2c1cccc2N1CCN(Cc2ccccc2)CC1	17.7%
O=C(O)COc1ccc(-c2nccc(-c3cccs3)n2)cc1	0.28%
COc1ccccc1Nc1ncnc2c1oc1ccccc12	31.2% (active)
